# Reference: the antibiotic and cytotoxicity screens of Wong et al. (2023)
# The whole screen tested about 39,000 compounds, of which about 3,300 (8.5%) were called active. The list comes from a sample in which actives are over-represented; it also holds similar structures and randomly drawn compounds.
# Tested on: HepG2
# Assay: cytotoxicity call (relative viability < 0.9)
# Conditions: 10 µM
row,Compound,cytotoxicity call
1,C[C@@H]1CN([C@H](C)CO)C(=O)c2cc(NC(=O)CCN3CCOCC3)ccc2O[C@@H]1CN(C)Cc1ccccc1,inactive
2,COc1ccc(CN(C)C[C@H]2OCCCC[C@H](C)Oc3ccc(NC(=O)CCC(F)(F)F)cc3C(=O)N([C@@H](C)CO)C[C@H]2C)cc1,inactive
3,O=C(CN1CCOCC1)NCC[C@@H]1CC[C@H](NC(=O)Nc2ccccc2)[C@@H](CO)O1,inactive
4,C[C@H](CO)N1C[C@H](C)[C@@H](CN(C)C(=O)Nc2ccc(C(F)(F)F)cc2)OCCCC[C@H](C)Oc2ccc(NS(=O)(=O)c3ccc(Cl)cc3)cc2C1=O,active
5,COc1ccc(S(=O)(=O)N(C)C[C@H]2Oc3c(NS(=O)(=O)c4ccc(C)cc4)cccc3C(=O)N([C@H](C)CO)C[C@H]2C)cc1,inactive
6,COCC(=O)Nc1ccc2c(c1)[C@@H]1C[C@@H](CC(=O)N3CCOCC3)O[C@@H](CO)[C@@H]1O2,inactive
7,CC(C)NC(=O)Nc1ccc2c(c1)C(=O)N([C@@H](C)CO)C[C@@H](C)[C@H](CN(C)Cc1ccc(-c3ccccc3)cc1)O2,inactive
8,C[C@H](O)C#Cc1ccc2c(c1)O[C@@H](CN(C)C(=O)CN(C)C)[C@H](C)CN([C@H](C)CO)S2(=O)=O,inactive
9,COc1ccc(S(=O)(=O)Nc2cccc3c2O[C@H](CN(C)C(=O)Nc2cccc4ccccc24)[C@@H](C)CN([C@@H](C)CO)C3=O)cc1,inactive
10,C[C@H]1CN([C@@H](C)CO)C(=O)CCCn2nncc2CO[C@H]1CN(C)C(=O)c1ccc(N2CCN(C)CC2)cc1,inactive
11,NNC(=O)c1ccncc1.Nc1ccc(C(=O)O)c(O)c1,active
12,COc1ccc(NC(=O)Nc2cccc3c2O[C@@H](CN(C)Cc2ccc(C(F)(F)F)cc2)[C@@H](C)CN([C@@H](C)CO)C3=O)cc1,inactive
13,C[C@@H]1CCCCO[C@@H](CN(C)C(=O)Nc2cccc3ccccc23)[C@@H](C)CN([C@H](C)CO)C(=O)c2cc(NC(=O)c3ccccc3)ccc2O1,inactive
14,C[C@@H]1CCCCO[C@@H](CN(C)CC2CCCCC2)[C@@H](C)CN([C@@H](C)CO)C(=O)c2cc(NS(=O)(=O)c3ccccc3)ccc2O1,inactive
15,Cc1noc(C)c1NC(=O)N(C)C[C@H]1OCCCC[C@@H](C)Oc2ccc(NC(=O)CCC(F)(F)F)cc2C(=O)N([C@H](C)CO)C[C@@H]1C,inactive
16,COc1ccc(S(=O)(=O)N(C)C[C@@H]2OCCCC[C@@H](C)Oc3ccc(NS(C)(=O)=O)cc3C(=O)N([C@H](C)CO)C[C@H]2C)cc1,inactive
17,COc1ccc(CN(C)C[C@H]2OCCCC[C@@H](C)Oc3ccc(NS(=O)(=O)c4ccc(C)cc4)cc3C(=O)N([C@H](C)CO)C[C@H]2C)cc1,inactive
18,C[C@@H]1CN([C@H](C)CO)C(=O)CCCn2nncc2CO[C@@H]1CN(C)S(=O)(=O)c1ccc(-c2ccccc2)cc1,inactive
19,COc1ccc(S(=O)(=O)N(C)C[C@H]2Oc3ccc(NS(=O)(=O)c4c(C)noc4C)cc3C(=O)N([C@H](C)CO)C[C@H]2C)cc1,inactive
20,C[C@H]1CN([C@@H](C)CO)C(=O)c2cccc(NC(=O)c3ccncc3)c2O[C@H]1CN(C)Cc1ccc(-c2ccccc2)cc1,inactive
21,C[C@@H]1CN([C@@H](C)CO)C(=O)c2cc(NC(=O)Cc3ccccc3)ccc2O[C@@H](C)CCCCO[C@@H]1CN(C)CC1CCCCC1,inactive
22,C[C@@H]1CCCCO[C@H](CN(C)S(=O)(=O)c2ccc(Cl)cc2)[C@@H](C)CN([C@H](C)CO)C(=O)c2cc(NC(=O)CCC(F)(F)F)ccc2O1,inactive
23,C[C@@H]1CCCCO[C@@H](CN(C)S(=O)(=O)c2ccc(Cl)cc2)[C@@H](C)CN([C@@H](C)CO)C(=O)c2cc(NS(=O)(=O)c3ccccc3)ccc2O1,inactive
24,CNC[C@H]1OCCCC[C@H](C)Oc2ccc(NC(=O)Nc3ccc(C(F)(F)F)cc3)cc2C(=O)N([C@H](C)CO)C[C@@H]1C,inactive
25,C[C@@H]1CCCCO[C@@H](CN(C)C(=O)Nc2cccc3ccccc23)[C@H](C)CN([C@@H](C)CO)C(=O)c2cc(NC(=O)CCC(F)(F)F)ccc2O1,inactive
26,C[C@@H]1CN([C@H](C)CO)C(=O)c2cc(NS(=O)(=O)c3cccs3)ccc2O[C@@H](C)CCCCO[C@H]1CN(C)Cc1ccccc1,inactive
27,C[C@@H]1CCCCO[C@@H](CN(C)C(=O)Nc2cccc3ccccc23)[C@H](C)CN([C@@H](C)CO)C(=O)c2cc(NC(=O)c3ccccc3)ccc2O1,active

row,Compound,cytotoxicity call
1,COc1cc(N)ccn1,active
2,"CC(C)CCC[C@@H](C)[C@H]1CC[C@H]2[C@@H]3C[C@@H](O)[C@@]4(O)C[C@@H](O)CC[C@]4(C)[C@H]3CC[C@]12C [CHOLESTAN-3beta,5alpha,6beta-TRIOL ]",active
3,CC(C)CCCC(C)C1CCC2C3CC(=O)C4CC(O)CCC4(C)C3CCC12C (stereo not drawn) [5alpha-CHOLESTAN-3beta-OL-6-ONE ],inactive
4,C[C@H]1CN([C@@H](C)CO)C(=O)Cc2cc(NC(=O)Nc3cccc4ccccc34)ccc2O[C@@H]1CN(C)Cc1ccc(Oc2ccccc2)cc1,inactive
5,C[C@@H]1CN([C@H](C)CO)C(=O)c2cc(NC(=O)Nc3ccc(F)cc3)ccc2O[C@H]1CN(C)Cc1ccc(C(F)(F)F)cc1,active
6,C[C@H](CO)N1C[C@H](C)[C@@H](CN(C)C(=O)Cc2ccccc2)OCCCC[C@H](C)Oc2ccc(NS(=O)(=O)c3ccc(F)cc3)cc2C1=O,inactive
7,C[C@@H]1CN([C@H](C)CO)C(=O)Cc2cc(NC(=O)Nc3ccc4c(c3)OCO4)ccc2O[C@@H]1CN(C)C(=O)Nc1ccc(C(F)(F)F)cc1,active
8,CNC[C@@H]1Oc2cc(C#CC(C)(C)O)ccc2S(=O)(=O)N([C@@H](C)CO)C[C@@H]1C,inactive
9,C[C@@H]1CN([C@@H](C)CO)C(=O)Cc2cc(NC(=O)Nc3ccc(C(F)(F)F)cc3)ccc2O[C@@H]1CN(C)Cc1ccc(Oc2ccccc2)cc1,active
10,C[C@@H]1CN([C@H](C)CO)C(=O)c2cc(NS(=O)(=O)c3ccc(F)cc3)ccc2O[C@H]1CN(C)S(=O)(=O)c1ccc(F)cc1,inactive
11,C[C@H](CO)N1C[C@H](C)[C@@H](CN(C)C(=O)Nc2ccc(C(F)(F)F)cc2)OCCCC[C@H](C)Oc2ccc(N(C)C)cc2C1=O,inactive
12,C[C@@H]1CCCCO[C@H](CN(C)Cc2ccc(C(F)(F)F)cc2)[C@@H](C)CN([C@H](C)CO)C(=O)c2cc(NC(=O)Cc3ccccc3)ccc2O1,inactive
13,CCc1cc(C(N)=O)c(N)s1,inactive
14,COC(=O)CN(C)c1nnc(N)s1,inactive
15,CC(C)CCCC(C)C1CCC2C3CCC4CC(O)CCC4(C)C3CCC12C (stereo not drawn) [5alpha-CHOLESTANOL ],inactive
16,C[C@H](CO)N1C[C@H](C)[C@H](CN(C)Cc2cccc(F)c2)OCc2ccccc2-c2c(n(C)c3ccccc23)C1=O,active
17,C[C@@H]1CN([C@@H](C)CO)C(=O)c2cc(NC(=O)Nc3ccc(C(F)(F)F)cc3)ccc2O[C@H]1CN(C)Cc1ccc(-c2ccccc2)cc1,active
18,C[C@@H]1CN([C@@H](C)CO)C(=O)Cc2cc(NC(=O)Nc3ccc(C(F)(F)F)cc3)ccc2O[C@@H]1CN(C)C(=O)Nc1ccccc1,active
19,COc1cccc(OCc2ccc(Cn3nc(NC(=O)Nc4c(OC)cccc4OC)c4ccccc43)cc2)c1,inactive
20,CS(=O)(=O)N1C[C@H](NC(=O)c2cnccn2)[C@H]2OCCC[C@H]21,inactive
21,C[C@@H]1CN([C@@H](C)CO)C(=O)c2cc(C#CCN(C)C)cnc2O[C@@H]1CN(C)C(=O)Nc1ccccc1F,inactive
22,O=C(C[C@H]1CC[C@@H]2[C@H](COC[C@@H](O)CN2S(=O)(=O)c2ccccc2)O1)NCCN1CCCCC1,inactive
23,COc1ccc(CN(C)C[C@@H]2OCCCC[C@@H](C)Oc3ccc(NC(=O)Nc4ccc(C(F)(F)F)cc4)cc3C(=O)N([C@@H](C)CO)C[C@@H]2C)cc1,active
24,Cc1noc(C)c1NC(=O)N(C)C[C@@H]1OCCCC[C@H](C)Oc2ccc(NC(=O)Nc3ccc(C(F)(F)F)cc3)cc2C(=O)N([C@@H](C)CO)C[C@@H]1C,active
25,C[C@@H]1CN([C@@H](C)CO)C(=O)Cc2cc(NC(=O)Nc3ccccc3)ccc2O[C@H]1CN(C)S(=O)(=O)c1cn(C)cn1,inactive
26,CN1C(=O)c2cc(NS(=O)(=O)c3ccc(F)cc3)ccc2OC[C@@H]2O[C@@H](CC(=O)NCC(F)(F)F)CC[C@H]21,inactive
27,Cc1ccc(S(=O)(=O)N(C)C[C@H]2OCCCC[C@H](C)Oc3ccc(NC(=O)NC4CCCCC4)cc3C(=O)N([C@@H](C)CO)C[C@H]2C)cc1,inactive
